Data from PubChem BioAssay (NCI).
Compounds without any hit were thinned out: in the full panel of roughly 83,000, 20% have a hit.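 Treatment: one concentration, 48 hours, 96-well format. Scoring: percent growth, with anything below 10 considered active.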 Active and inactive are the calls of the source.

Each molecule was assayed on HL-60(TB) leukemia (assay: NCI-60 one-dose screen, 48 h (100 = growth as untreated, 0 = no growth, -100 = all killed)). Conditions: 10 µM unless noted.

SMILES | growth
C[C@]12CC[C@H]3[C@@H](CC[C@H]4C[C@@H](O)CC[C@@]43C)[C@@H]1CC(=O)C2 | 83% (inactive)
Oc1ccc(Nc2nccc(-c3ccc4ccccc4c3)n2)cc1 | 7.93% (active)
Nc1ccccc1NC(=O)c1ccc(-n2nc(-c3ccccc3)c3ccccc32)cc1 | -4.94% (active)
C#C[C@]1(O)CCC2C3CCc4cc(OC5CCCC5)ccc4C3CC[C@@]21C (stereo partly drawn) | 77% (inactive)
COc1cc(NCCCN=C(N)NC(N)=NC(C)C)c2ncccc2c1 | 85.7% (inactive)
CC(C)(C)n1cc(-c2ccnc(NCCCNS(=O)(=O)c3ccc(F)cc3)c2)c(-c2cccc(O)c2)n1 | 39.9% (inactive)
Cn1ccnc1C(=O)/C=C/c1ccc(C(=O)Nc2ccc(Cl)cc2)cc1 | -16.9% (active)
CC(C)=CC[C@@H]1CC2(CC=C(C)C)C(=O)C(OC3(C(=O)c4ccccc4)C(=O)C4(CC=C(C)C)C[C@@H](CC=C(C)C)C(C)(C)C(CC=C(C)C)(C4=O)C3=O)(C(=O)c3ccccc3)C(=O)C(CC=C(C)C)(C2=O)C1(C)C (stereo partly drawn) | -47.7% (active)
COc1ccc(/C=c2\c(=O)n(-c3ccccc3)c3nn4c(=O)c(=O)[nH]nc4n23)cc1 | 112% (inactive)
NS(=O)(=O)Oc1ccc2c(ccn2C(=O)C23CC4CC(CC(C4)C2)C3)c1 | 97.6% (inactive)
CN(C)CCCC(C#N)c1ccccc1 (stereo not drawn) | 118% (inactive)
Clc1ccccc1-c1nc2ccccc2[nH]1 | 74.4% (inactive)
COc1cc(/C=N\NC(=O)CN2CCN(c3cc4c(cc3F)c(=O)c(C(=O)N/N=C/c3ccc(O)c(OC)c3)cn4C3CC3)CC2)ccc1O | 75.4% (inactive)
